According to PubChem BioAssay (NCATS):
Records with an inconclusive call do not appear. The source made the active and inactive calls. Calls follow the shape of the dose curve; as a rule, active = well fitted curve in the direction sought with a large enough effect; inconclusive = small, poorly fitted or top-dose-only effect, or another doubt; inactive = no such curve, though single readings can be large; an effect the other way counts as inactive or inconclusive. Where a SMILES comes first, the peptide text is derived from it.

Experiments:
MCC-13 = assay: qHTS assay to identify novel small-molecules to repurpose for Merkel cell carcinoma treatment (AID 1296009); conditions: MCC and control cell lines, CellTiter-Glo viability, 72 h; series mostly up to 46 µM; also: nearly all actives have a fitted effect of over 60% in size
Summary of the method: (§1)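 Cells were incubated with compound for 72 hr at 37 degree celsius before CellTiter-Glo addition. Luminescence was normalized with no-cell wells as full cytotoxicity and DMSO as baseline.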

MCC-26 = assay: as above; conditions: MCC and control cell lines, CellTiter-Glo viability, 72 h; series mostly up to 46 µM
Summary of the method: as §1

MKL-1 = assay: as above; conditions: MCC and control cell lines, CellTiter-Glo viability, 72 h; series mostly up to 46 µM
Summary of the method: as §1

MKL-2 = assay: as above; conditions: MCC and control cell lines, CellTiter-Glo viability, 72 h; series mostly up to 46 µM
Summary of the method: as §1

UISO = assay: as above; conditions: MCC and control cell lines, CellTiter-Glo viability, 72 h; series mostly up to 46 µM
Summary of the method: as §1

WaGa = assay: as above; conditions: MCC and control cell lines, CellTiter-Glo viability, 72 h; series mostly up to 46 µM
Summary of the method: as §1

C33A = assay: Primary qHTS to identify gynecologic anti-cancer compounds using libraries of approved drugs and bioactive compounds (AID 1345084); conditions: Gynecologic cancer cell panel viability, ATPlite luminescence, 48 h; series mostly up to 57.5 µM; also: nearly all actives have a fitted effect of over 55% in size
Summary of the method: (§2)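 Five-concentration response, 48 h; readout is ATP-driven luciferase luminescence.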

CAOV3 = assay: as above; conditions: Gynecologic cancer cell panel viability, ATPlite luminescence, 48 h; series mostly up to 57.5 µM
Summary of the method: as §2

CASKI = assay: as above; conditions: Gynecologic cancer cell panel viability, ATPlite luminescence, 48 h; series mostly up to 57.5 µM
Summary of the method: as §2

Es-2 = assay: as above; conditions: Gynecologic cancer cell panel viability, ATPlite luminescence, 48 h; series mostly up to 57.5 µM
Summary of the method: as §2

HeLa = assay: as above; conditions: Gynecologic cancer cell panel viability, ATPlite luminescence, 48 h; series mostly up to 57.5 µM
Summary of the method: as §2

Hek293T = assay: as above; conditions: Gynecologic cancer cell panel viability, ATPlite luminescence, 48 h, control line for the selectivity index; series mostly up to 57.5 µM
Summary of the method: as §2

JEG-3 = assay: as above; conditions: Gynecologic cancer cell panel viability, ATPlite luminescence, 48 h; series mostly up to 57.5 µM
Summary of the method: as §2

OV90 = assay: as above; conditions: Gynecologic cancer cell panel viability, ATPlite luminescence, 48 h; series mostly up to 57.5 µM
Summary of the method: as §2

PA-1 = assay: as above; conditions: Gynecologic cancer cell panel viability, ATPlite luminescence, 48 h; series mostly up to 57.5 µM
Summary of the method: as §2

SKOV3 = assay: as above; conditions: Gynecologic cancer cell panel viability, ATPlite luminescence, 48 h; series mostly up to 57.5 µM
Summary of the method: as §2

Tov-21-G = assay: as above; conditions: Gynecologic cancer cell panel viability, ATPlite luminescence, 48 h; series mostly up to 57.5 µM
Summary of the method: as §2

Tov112D = assay: as above; conditions: Gynecologic cancer cell panel viability, ATPlite luminescence, 48 h; series mostly up to 57.5 µM
Summary of the method: as §2

Measured: Potency

CNC(=O)c1c(I)c(NC(C)=O)c(I)c(C(=O)O)c1I
inactive: all assays above

O=[N+]([O-])c1nccn1CO[C@@H](CO)[C@H](O)CO
inactive: all assays above

CCOC(=O)[C@H](CCc1ccccc1)N[C@@H](C)C(=O)N(CC(=O)O)C1Cc2ccccc2C1
inactive: all assays above

O=C(O)CCC(=O)OC[C@@H](NC(=O)C(Cl)Cl)[C@H](O)c1ccc([N+](=O)[O-])cc1
inactive: all assays above

CCCCC(CC)CNC(=O)CC(C)OC(=O)CCC(=O)O (configuration not stated)
inactive: all assays above

Cc1sccc1Br
inactive: all assays above

CN1Cc2cc(C(=O)N3CCC(C4CCNCC4)CC3)ccc2N[C@@H](CC(=O)O)C1=O
inactive: all assays above

C/C(=C1\CCOC(=O)S1)N(C=O)Cc1cnc(C)nc1N
inactive: all assays above

CC(=O)N[C@@H](CO)C(=O)N[C@@H](CC(=O)O)C(=O)N[C@@H](CCCCN)C(=O)N1CCC[C@H]1C(=O)O (Ac-SDKP-OH)
inactive: all assays above

CC1(C)O[C@@H]2C[C@H]3[C@@H]4CCC5=CC(=O)C=C[C@]5(C)[C@@]4(F)[C@@H](O)C[C@]3(C)[C@]2(C(=O)CO)O1
inactive: all assays above

CC(=O)OCC(=O)Nc1cc(C#N)cc(NC(=O)COC(C)=O)c1Cl
inactive: all assays above

CCCCCCn1c(=O)c2c(ncn2C)n(C)c1=O
inactive: all assays above

O=C(O)c1ccc(OCCN2CCCCC2)cc1
inactive: all assays above

C[N+]1(C)CCC(OC(=O)C(O)(c2ccccc2)C2CCCC2)C1 (configuration not stated)
inactive: all assays above
